Inconclusive results are not listed. Active and inactive are the calls of the source. Unless noted, the call rests on the fitted dose curve; in most records, active means well fitted curve in the direction sought with a large enough effect in the repeat runs; inconclusive means weak or mixed curves; inactive means no such curve, though single readings can be large; an effect the other way counts as inactive or inconclusive.
Columns and labels:
[1] = A CellTox Green Cytotoxicity Assay to monitor cytotoxicity in HepG2 cells - 8 hour (AID 1224890); further: nearly all actives have a fitted effect of over 45% in size
In short: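 Cytotoxicity was tracked as dead-cell DNA fluorescence in HepG2 cells treated with test compounds at 37 C; each time-point value comes from one kinetic series spanning 0, 8, 16, 24, 32 and 40 h.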

[2] = qHTS assay to identify small molecule antagonists of the estrogen receptor alpha (ER-alpha) signaling pathway using the BG1 cell line in the presence of 0.1 nM 17-beta-estradiol - cell viability counter screen (AID 1259241); further: nearly all actives have a fitted effect of over 40% in size
In short: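 Following 5 days in phenol red-free medium with charcoal-stripped serum, VM7Luc4E2 cells received test compounds alongside 0.1 nM 17beta-estradiol (final) at 37C for 22 hr. Live cells were then quantified via protease-substrate fluorescence.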

[3] = qHTS assay to identify small molecule antagonists of the androgen receptor (AR) signaling pathway using the MDA cell line in the presence of 0.5 nM R1881 - cell viability counter screen (AID 1259242); further: nearly all actives have a fitted effect of over 45% in size
In short: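 Cells seeded at 3,000/well and allowed 5 hr at 37C, 0% CO2 before compound transfer and R1881 (0.5 nM final) addition; 16 hr later, live-cell protease fluorescence indicated cytotoxicity.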

[4] = molecular target: Androgen receptor (Homo sapiens) (UniProt P10275); assay: qHTS assay to identify small molecule antagonists of the androgen receptor (AR) signaling pathway using the MDA cell line in the presence of 0.5 nM R1881 (AID 1259243); further: nearly all actives have a fitted effect of over 50% in size
In short: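 Luminescence from an AR/GR-responsive MMTV-luciferase construct in MDA-kb2 breast carcinoma cells, read 30 min after ONE-Glo, following 16 hr co-treatment with compounds and 0.5 nM R1881.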

[5] = molecular target: Estrogen receptor (Homo sapiens) (UniProt P03372); assay: qHTS assay to identify small molecule antagonists of the estrogen receptor alpha (ER-alpha) signaling pathway using the BG1 cell line in the presence of 0.1 nM 17-beta-estradiol (AID 1259244); further: nearly all actives have a fitted effect of over 50% in size
In short: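 Luciferase signal from VM7Luc4E2 ERE-reporter cells, co-dosed with test compound and 0.1 nM final 17beta-estradiol for 22 h, read with ONE-Glo.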

[6] = qHTS assay to identify small molecule HDAC inhibitors (AID 1259364);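 further: wild-type HCT-116 cells with endogenous class I/II HDAC activity; top concentration of the series differs between compounds; nearly all actives have a fitted effect of over 45% in size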
In short: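 HCT-116 wt cells, 1,500/well, overnight attach. Compounds (DMSO) 2 h, 37 °C. HDAC-Glo I/II, 30 min RT. Luminescence.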

[7] = qHTS assay to identify small molecule HDAC inhibitors - cell viability counter screen (AID 1259365); further: series mostly up to about 92 µM; nearly all actives have a fitted effect of over 50% in size
In short: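 HCT-116 wild-type, overnight attachment; 2hr drug exposure, 37C; CellTiter-Glo luminescent ATP readout after 30min RT.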

[8] = qHTS assay to identify small molecule agonists of the sonic hedgehog signaling (Shh) pathway - cell viability counter screen (AID 1259366); further: nearly all actives have a fitted effect of over 50% in size
In short: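 Compounds in DMSO were pin-transferred onto 3T3 Gli1-Luc cells that had settled 4hr; plates then stood 24hr at 37C and 5% CO2. One hour before the end, CellTiter-Fluor was added and fluorescence recorded.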

[9] = qHTS assay to identify small molecule antagonists of the sonic hedgehog signaling (Shh) pathway - cell viability counter screen (AID 1259367); further: nearly all actives have a fitted effect of over 55% in size
In short: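 Cytotoxicity was assessed in parallel with Shh reporter activity by measuring live-cell protease fluorescence (CellTiter-Fluor) in NIH/3T3 cells stably carrying Gli1-Luc, treated with compound under conditioned medium stimulation for 23 hr plus 1 hr reagent incubation.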

[10] = qHTS assay to identify small molecule agonists of the sonic hedgehog signaling (Shh) pathway (AID 1259368; calls by dose curve;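 further: NIH/3T3-derived 3T3Gli1-Luc cells carrying a stable Gli1-driven firefly luciferase reporter; series mostly up to about 92 µM; nearly all actives have a fitted effect of over 15% in size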)
In short: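 Following a 24 hr incubation with DMSO-dissolved compounds at 37 C, 5% CO2, Gli1-Luc NIH/3T3-derived cells received luciferase reagent for 30 min at room temperature prior to luminescence measurement.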

[11] = qHTS assay to identify small molecule antagonists of the sonic hedgehog signaling (Shh) pathway (AID 1259369; calls by dose curve; further: nearly all actives have a fitted effect of over 45% in size; further: potency means the concentration at half of the fitted maximal effect)
In short: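 Read-out is luminescence from a firefly luciferase gene controlled by the Gli1 response element, in 3T3Gli1-Luc cells pre-incubated 4hr then exposed to compounds and conditioned medium for 24hr.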

[12] = molecular target: Estrogen receptor beta (Homo sapiens) (UniProt Q92731); assay: qHTS assay to identify small molecule agonists of the estrogen receptor beta (ER-beta) signaling pathway (AID 1259377; active means well fitted activation curve with a large enough effect in the signal ratio in the repeat runs, not every such curve was filed as active; the % refers to the signal ratio)
In short: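 qHTS in ER-beta-UAS-bla HEK293T cells: 6 hr settling, then 16 hr compound at 37C, then LiveBLAzer substrate 2 h at RT before fluorescence reading.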

[13] = molecular target: Estrogen receptor beta (Homo sapiens) (UniProt Q92731); assay: qHTS assay to identify small molecule antagonists of the estrogen receptor beta (ER-beta) signaling pathway (AID 1259378; active means well fitted inhibition curve with a large enough effect in the signal ratio in the repeat runs, not every such curve was filed as active; the % refers to the signal ratio)
In short: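 ER-beta-UAS-bla HEK293T (GripTite) cells in 2% charcoal-stripped FBS medium were preincubated 6 hr at 37C, dosed with compound, then stimulated with 1 nM E2 (final) for 16 hr; beta-lactamase reporter read by B/G FRET fluorescence after 2 hr substrate loading.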

[14] = qHTS assay to identify small molecule agonists of the androgen receptor (AR) signaling pathway in the presence of an antagonist - cell viability counter screen (AID 1259379);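 further: MDA-kb2 human breast cancer cells carrying an MMTV luciferase reporter; series mostly up to about 92 µM; nearly all actives have a fitted effect of over 25% in size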
In short: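 Each compound was tested at 15 concentrations on MDA-kb2 cells in the presence of 3.0uM nilutamide. Viability was measured by CellTiter-Fluor fluorescence after a 16 hr incubation at 37C in a CO2-free atmosphere.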

[15] = qHTS assay to identify small molecule agonists of the estrogen receptor beta (ER-beta) signaling pathway - cell viability counter screen (AID 1259380); further: nearly all actives have a fitted effect of over 30% in size
In short: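 Compounds dissolved in DMSO were pin-transferred onto ER-beta-UAS-bla HEK293T cells that had settled 6 hr, and exposure ran 16 hr at 37C. Following the reporter read, CellTiter-Glo luminescence after 30 min at room temperature indicated cytotoxicity.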

[16] = molecular target: Androgen receptor (Homo sapiens) (UniProt P10275); assay: qHTS assay to identify small molecule agonists of the androgen receptor (AR) signaling pathway in the presence of an antagonist (AID 1259381; calls by dose curve; further: nearly all actives have a fitted effect of over 15% in size)
In short: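 Plated MDA-kb2 cells (3,000/well) were pre-incubated 5hr, given nilutamide (3.0uM final) or buffer, then dosed with compounds in DMSO at 15 concentrations. Luciferase activity was quantified by luminescence after 16hr at 37C.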

[17] = qHTS assay to identify small molecule antagonists of the estrogen receptor beta (ER-beta) signaling pathway - cell viability counter screen (AID 1259382); further: series mostly up to about 92 µM; nearly all actives have a fitted effect of over 55% in size
In short: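 CellTiter-Glo ATP luminescence measured after the LiveBLAzer read in the same wells; ER-beta-UAS-bla HEK293T cells, 16 hr compound treatment with 1nM 17-beta-estradiol agonist at 37C, 5% CO2.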

[18] = molecular target: Estrogen receptor (Homo sapiens) (UniProt P03372); assay: qHTS assay to identify small molecule agonists of the estrogen receptor alpha (ER-alpha) signaling pathway in the presence of an antagonist (AID 1259383; calls by dose curve; further: top concentration of the series differs between compounds; nearly all actives have a fitted effect of over 15% in size)
In short: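 Luminescent ERE-luciferase reporter, VM7Luc4E2 cells (endogenous ER-alpha); 10.0nM ICI-182,780 final; 15-point compound titration; 22hr at 37C; ONE-Glo, 30min RT.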

[19] = qHTS assay to identify small molecule agonists or antagonists of the thyroid stimulating hormone receptor (TSHR) signaling pathway - wild type cell line counter screen (AID 1259384; calls by dose curve)
In short: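 Wild-type HEK293 cells were plated 18 h at 37 C/5% CO2, pin-dosed with compound plus Ro20-1724 medium, held 30 min at room temperature, then given cAMP-d2 and anti-cAMP-cryptate; fluorescence was read after 1 h. Fifteen concentrations, triplicate.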

[20] = qHTS assay to identify small molecule phospholipidosis (PLD) inducers (AID 1259344; active means well fitted curve in the direction sought with a large enough effect; an effect the other way counts as inactive or inconclusive)
In short: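 Cells (HepG2, 900 per well) attach for 4 h, receive LipidTOX Red and compound together, incubate 24 h at 37 C, are fixed 30 min with paraformaldehyde/Hoechst, then imaged at one site per well.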
On the % scale 0 is the no-effect control and ±100 the full control effect.

Sequence of Estrogen receptor beta (Homo sapiens) (Q92731 whole entry, looked up): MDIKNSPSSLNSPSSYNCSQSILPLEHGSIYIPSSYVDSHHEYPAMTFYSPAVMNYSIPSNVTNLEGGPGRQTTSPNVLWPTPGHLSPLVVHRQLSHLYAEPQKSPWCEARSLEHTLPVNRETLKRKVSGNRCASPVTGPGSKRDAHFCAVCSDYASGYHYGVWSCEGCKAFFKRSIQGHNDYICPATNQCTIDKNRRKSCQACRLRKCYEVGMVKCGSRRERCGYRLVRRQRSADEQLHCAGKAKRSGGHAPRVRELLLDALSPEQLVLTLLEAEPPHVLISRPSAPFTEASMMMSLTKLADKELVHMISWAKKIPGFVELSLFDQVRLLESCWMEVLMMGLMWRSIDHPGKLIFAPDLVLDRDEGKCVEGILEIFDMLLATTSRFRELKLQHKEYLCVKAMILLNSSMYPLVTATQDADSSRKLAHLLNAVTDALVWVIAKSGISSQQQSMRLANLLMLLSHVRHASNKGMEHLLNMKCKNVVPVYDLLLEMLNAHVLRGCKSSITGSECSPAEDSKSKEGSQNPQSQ
Sequence of Estrogen receptor (Homo sapiens) (P03372 whole entry, looked up): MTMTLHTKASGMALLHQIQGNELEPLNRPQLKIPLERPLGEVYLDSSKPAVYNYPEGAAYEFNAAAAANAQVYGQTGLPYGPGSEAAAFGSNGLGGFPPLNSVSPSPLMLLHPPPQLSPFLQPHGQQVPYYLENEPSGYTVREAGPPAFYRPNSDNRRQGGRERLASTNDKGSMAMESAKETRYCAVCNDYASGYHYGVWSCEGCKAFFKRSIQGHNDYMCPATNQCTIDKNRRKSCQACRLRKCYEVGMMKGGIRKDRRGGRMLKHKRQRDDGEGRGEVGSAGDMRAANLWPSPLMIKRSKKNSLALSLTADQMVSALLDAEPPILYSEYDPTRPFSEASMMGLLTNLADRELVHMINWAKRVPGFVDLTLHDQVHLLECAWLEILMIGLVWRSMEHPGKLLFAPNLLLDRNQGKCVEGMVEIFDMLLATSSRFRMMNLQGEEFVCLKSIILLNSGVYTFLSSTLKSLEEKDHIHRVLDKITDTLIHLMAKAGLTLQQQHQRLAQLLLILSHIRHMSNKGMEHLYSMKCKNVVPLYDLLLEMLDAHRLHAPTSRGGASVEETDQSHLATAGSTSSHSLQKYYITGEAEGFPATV
Sequence of Androgen receptor (Homo sapiens) (P10275 whole entry, looked up): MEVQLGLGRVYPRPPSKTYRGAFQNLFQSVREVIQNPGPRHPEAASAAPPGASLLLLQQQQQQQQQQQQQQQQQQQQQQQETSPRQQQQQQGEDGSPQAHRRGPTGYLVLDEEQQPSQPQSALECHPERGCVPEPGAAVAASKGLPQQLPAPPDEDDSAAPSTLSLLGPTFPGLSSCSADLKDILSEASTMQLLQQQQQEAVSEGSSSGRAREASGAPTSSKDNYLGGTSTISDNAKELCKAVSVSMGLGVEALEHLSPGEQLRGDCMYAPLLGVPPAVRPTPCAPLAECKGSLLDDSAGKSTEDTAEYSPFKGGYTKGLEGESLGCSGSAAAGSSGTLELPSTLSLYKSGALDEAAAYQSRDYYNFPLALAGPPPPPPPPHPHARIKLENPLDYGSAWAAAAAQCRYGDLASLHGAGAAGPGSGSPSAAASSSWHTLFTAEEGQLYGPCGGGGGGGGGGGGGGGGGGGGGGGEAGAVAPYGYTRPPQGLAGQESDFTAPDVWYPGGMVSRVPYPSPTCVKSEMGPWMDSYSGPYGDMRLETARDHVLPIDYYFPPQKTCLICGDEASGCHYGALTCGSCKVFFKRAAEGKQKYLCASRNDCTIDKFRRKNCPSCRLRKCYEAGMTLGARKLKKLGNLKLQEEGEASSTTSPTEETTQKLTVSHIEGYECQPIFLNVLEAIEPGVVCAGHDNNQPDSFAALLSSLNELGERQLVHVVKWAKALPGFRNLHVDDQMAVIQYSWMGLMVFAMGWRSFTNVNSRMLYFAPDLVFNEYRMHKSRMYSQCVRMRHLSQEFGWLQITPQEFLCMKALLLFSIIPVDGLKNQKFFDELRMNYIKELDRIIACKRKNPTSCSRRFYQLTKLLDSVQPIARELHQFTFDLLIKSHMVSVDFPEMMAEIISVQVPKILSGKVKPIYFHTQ

O=S(=O)(O)c1ccccc1O
inactive: Potency [1] | outcome [2] | outcome [3] | Potency [4] | outcome [5] | Potency [6] | outcome [7] | Potency [8] | outcome [9] | Potency [10] | Potency [11] | outcome [12] | Potency [13] | Potency [14] | Potency [15] | Potency [16] | Potency [17] | Potency [18] | outcome [19]

CC(C)(C)C(=O)/C=C/c1ccc(Cl)cc1
inactive: Potency [1] | outcome [2] | outcome [3] | outcome [5] | Potency [6] | outcome [7] | Potency [8] | outcome [9] | Potency [10] | Potency [11] | outcome [12] | Potency [13] | Potency [14] | Potency [17] | Potency [18] | outcome [19]

C=C(C)C(=O)OCCCCCCCCCCCCCCCCCC
inactive: cytotoxicity increase [1] 0.0012% [at 15.8 µM] | activity change, negative = cytotoxicity [2] 10.5% [at 19 µM] | viability change, negative = cytotoxic [3] 1.71% [at 19 µM] | activity change, negative = inhibition [5] 9.23% [at 19 µM] | activity change, negative = inhibition [6] 1.5% [at 19 µM] | activity change, negative = cytotoxicity [7] 3.83% [at 19 µM] | viability change, negative = cytotoxic [8] -3.3% [at 19 µM] | viability change, negative = cytotoxic [9] -2.33% [at 19 µM] | activity change [10] -0.0741% [at 18.9 µM, active compounds read high] | activity change, negative = inhibition [11] 6.62% [at 19 µM] | activation [12] 0.356% [at 19 µM] | activity change, negative = cytotoxicity [14] 0.335% [at 19 µM] | activity change, negative = cytotoxicity [15] -0.0598% [at 19 µM] | activity change, negative = cytotoxicity [17] 13.7% [at 19 µM] | activation [18] 0.0113% [at 19 µM] | cAMP activity change [19] -1.57% [at 18.9 µM]

O=C1C(CCS(=O)c2ccccc2)C(=O)N(c2ccccc2)N1c1ccccc1 (stereo unspecified)
inactive: Potency [1] | outcome [2] | outcome [3] | outcome [5] | Potency [20] | Potency [6] | outcome [7] | Potency [8] | outcome [9] | Potency [10] | Potency [11] | Potency [14] | Potency [15] | Potency [17]

CC(C)CCOC(=O)CC(C)C
inactive: Potency [1] | outcome [2] | outcome [3] | outcome [5] | Potency [6] | outcome [7] | Potency [8] | outcome [9] | Potency [10] | Potency [11] | Potency [14] | Potency [15] | Potency [17] | Potency [18]

CCCCCCC(CCCCCCCCCCC(=O)OCC(COC(C)=O)OC(C)=O)OC(C)=O (stereo unspecified)
inactive: Potency [1] | outcome [2] | outcome [3] | outcome [5] | Potency [6] | outcome [7] | Potency [8] | outcome [9] | Potency [10] | outcome [12] | Potency [13] | Potency [14] | Potency [15] | Potency [17] | outcome [19]
active: Potency [11] 1060 nM

CCn1cc(C(=O)O)c(=O)c2cc(F)c(N3CCN(C)CC3)cc21
inactive: cytotoxicity increase [1] -10.7% [at 15.8 µM] | activity change, negative = cytotoxicity [2] 1.73% [at 19 µM] | viability change, negative = cytotoxic [3] 1.22% [at 19 µM] | activity change, negative = inhibition [5] 6.79% [at 19 µM] | Potency [20] | activity change, negative = inhibition [6] -0.624% [at 19 µM] | activity change, negative = cytotoxicity [7] 2.46% [at 19 µM] | viability change, negative = cytotoxic [8] 6.14% [at 19 µM] | viability change, negative = cytotoxic [9] 3.37% [at 19 µM] | activity change [10] -0.335% [at 18.9 µM, active compounds read high] | activation [12] 2.22% [at 19 µM] | activity change, negative = cytotoxicity [14] 3.8% [at 19 µM] | activity change, negative = cytotoxicity [15] 5.67% [at 19 µM] | activity change, negative = cytotoxicity [17] 0.879% [at 19 µM] | activation [18] 1.75% [at 19 µM]

CC(C)(C)OC(=O)N1C[C@@H](F)C[C@H]1C(=O)O
inactive: Potency [1] | outcome [2] | outcome [3] | outcome [5] | Potency [6] | outcome [7] | Potency [8] | outcome [9] | Potency [10] | Potency [11] | outcome [12] | Potency [14] | Potency [15] | Potency [17] | Potency [18] | outcome [19]

Reference: PubChem BioAssay (Tox21)
